Screens (PubChem)
The entries come from a sample that favours hits as a whole.
Shiga inhibitor: blocks Shiga toxin action in Vero cells; inhibition, % at 38.7 µM; hit rate 9.2% among 290,000; Vero cells, Shiga toxin protein synthesis inhibition reporter; in the data active means inhibition mostly above about 28%, no sharp cut-off; inactive means mostly below about 43%; further: 0% is about no effect
Cycloheximide cs: counter-screen for Shiga toxin inhibitors: cycloheximide protein synthesis inhibition | cell reporter, cycloheximide protein synthesis inhibition counterscreen | max response, % | hit rate 12% among 300,000 | AID 2314; in the data active means max response mostly above about 13%, no sharp cut-off; inactive means mostly below about 14%; further: read at 38.3 µM for the half of the compounds with a filed dose; 0% is about no effect
AmpC inh no detg: AmpC beta-lactamase inhibition without detergent; P00811; AmpC nitrocefin hydrolysis, absorbance 480 nm, 0.0001% Triton; Potency, µM (highest dose often 57.1 µM), without a hit: at the top dose activity change, negative = inhibition, hits mostly inhibitors; hit rate 0.52% among 330,000;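 further: potency means the concentration at half of the fitted maximal effect; plate controls were no compound for no effect and no enzyme for full effect; nearly all actives have a fitted effect of over 20% in size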
Target sequence (P00811 whole entry, looked up): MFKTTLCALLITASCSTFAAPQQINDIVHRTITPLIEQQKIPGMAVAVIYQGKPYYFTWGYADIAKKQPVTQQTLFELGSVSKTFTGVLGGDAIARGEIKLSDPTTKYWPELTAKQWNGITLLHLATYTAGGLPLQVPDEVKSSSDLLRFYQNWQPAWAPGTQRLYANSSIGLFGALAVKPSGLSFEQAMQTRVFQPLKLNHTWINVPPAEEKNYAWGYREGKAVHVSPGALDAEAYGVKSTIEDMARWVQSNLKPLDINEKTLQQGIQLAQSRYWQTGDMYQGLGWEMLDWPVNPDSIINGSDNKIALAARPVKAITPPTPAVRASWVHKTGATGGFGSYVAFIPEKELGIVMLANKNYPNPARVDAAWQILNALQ
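AmpC (5.3 nM in the dispensed reagent) in 20 mM phosphate pH 7.0 with 0.01% (detergent screen) or 0.0001% Triton X-100 was preincubated with compounds for 15 min at room temperature. Nitrocefin was then added from an 800 uM solution, and hydrolysis was followed at 480 nm.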
SARS PLP yeast: SARS-CoV PLP inhibition in yeast; S. cerevisiae expressing SARS-CoV PLpro, growth rescue; hit rate 0.19% among 330,000; Potency, µM (top dose mostly 32.9 µM), for inactives: at the top dose activity, positive = growth rescue, actives largely listed as activators; AID 485353; calls by dose curve; further: potency means the concentration at half of the fitted maximal effect; 0% is about no effect; nearly all actives have a fitted effect of over 55% in size
AmpC detergent: AmpC beta-lactamase inhibition with detergent present; P00811; hit rate 0.041% among 370,000; Potency, µM (titrated, usually from 114 µM), for inactives: top-dose activity change, negative = inhibition, most hits filed as inhibitors; AID 485294; AmpC hydrolysis of nitrocefin, absorbance 480 nm, 0.01% Triton;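 further: potency means the concentration at half of the fitted maximal effect; 0% = no-compound wells and -100% = no-enzyme wells; nearly all actives have a fitted effect of over 25% in size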
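AmpC (5.3 nM in the dispensed reagent) in 20 mM phosphate pH 7.0 with 0.01% (detergent screen) or 0.0001% Triton X-100 was preincubated with compounds for 15 min at room temperature. Nitrocefin was then added from an 800 uM solution, and hydrolysis was followed at 480 nm.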
AMA1 RON2 block: AMA1-RON2 (P. falciparum) interaction inhibition. AlphaScreen AMA1-biotinylated RON2 peptide binding. Potency, µM (series often up to 58.2 µM), inactives show at the top dose activity change, negative = inhibition, actives largely listed as inhibitors. hit rate 0.2% among 360,000;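 further: potency means the concentration at half of the fitted maximal effect; 0% = vehicle wells and -100% = peptide control; nearly all actives have a fitted effect of over 45% in size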
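AMA1 (3D7) with his tag at 25 nM final met compounds first, then biotinylated RON2 peptide at 25 nM; detection used donor plus acceptor beads, 10 µg/mL apiece, read by AlphaScreen after 30 min at room temperature.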
* = called active by the depositor; ? = inconclusive; · = not tested or not shown; [ ] = dose if it differs, or a comment. Unless noted, the call rests on the fitted dose curve; in most records, active means well fitted curve in the direction sought with a large enough effect; inconclusive means small, poorly fitted or top-dose-only effect, or another doubt; inactive means no such curve, though single readings can be large; an effect the other way counts as inactive or inconclusive.

SMILES	Shiga inhibitor	Cycloheximide cs	AmpC inh no detg	SARS PLP yeast	AmpC detergent	AMA1 RON2 block
O=C(CSc1ccccc1)Nc1nccs1	50*	28*	-5%[11.4 µM]	3%	-15%	6%
O=C1/C(=C\c2ccco2)CCC/C1=C\c1ccco1	10	-2	-26%	-27%	-15%	?
O=C(O)c1ccc(-c2nc(-c3ccc(Cl)c(Cl)c3)cs2)cc1	141*	37*	-39%	1%	3%	-2%
O=C1NCC(Nc2ccc(Cl)cc2)C(=O)N1 (stereo not given)	·	·	·	·	·	-11%
O=C(Nc1nnc(CCN2CCCCC2)s1)c1ccccc1	40	33*	-11%	-10%	-3%	11%
COC(=O)c1cc(S(=O)(=O)NCCc2ccccc2)c[nH]1	-1	1	0%	1%	-19%	-4%
CC(Sc1ncnc2c1cnn2-c1ccccc1)C(=O)NCC1CCCO1 (stereo not given)	64	20*	53%	-11%	2%	3%
c1ccc2c(-c3nnc(SCc4cn5ccccc5n4)o3)c[nH]c2c1	15	7	-26%	-6%	-5%	-20%
Cc1ccc(S(=O)(=O)N2CCN(C(=O)C3CCN(C(=O)c4ccc(F)cc4)CC3)CC2)c(C)c1	·	·	160%	0%	?	4%
Cc1ccccc1OCC(=O)Nc1cccc(Cl)c1C	9	8	6%	2%	-6%	-8%
Cc1ccccc1NC(=O)c1ccc2c(c1)CCN2S(C)(=O)=O	13	2	0%	7%	0%	-1%
O=C1CC(c2ccccc2)CC(O)=C1C=Nc1ccccc1 (stereo not given)	92*	30*	-4%	-3%	3%	-2%
CCCCNC(=O)CCSc1nc(-c2ccc3c(c2)OCO3)cc(C(F)(F)F)n1	·	·	·	·	23%	·
O=C(CNC(=O)c1ccccc1F)N/N=C/c1cccnc1	16	31*	-5%	4%	-4%	-3%
O=C(CSCc1ccccc1)N/N=C/c1ccccc1OCc1ccccc1	32	10	-30%	-6%	-8%	4%
Fc1ccccc1/C=N/Nc1ncnc2nc[nH]c12	139*	49*	-12%	-16%	?	25%
COc1ccc(CCNC(=S)NCc2cccs2)cc1OC	-2	-1	0%[2.29 µM]	-1%	-2%	-1%
COc1ccc2c(CC(=O)NC(Cc3ccc(Cl)cc3)C(=O)O)cc(=O)oc2c1C (stereo not given)	2	-1	22%	-1%	-9%	-1%
O=C(Nc1ccc(N2CCOCC2)cc1)c1ccc(S(=O)(=O)N2CCCCC2)cc1	-21	-2	-6%	-3%	4%	-10%
CC(=O)Oc1cc2c(cc1OC(C)=O)C(=O)CCCC2	·	·	·	·	·	77%
CCn1c(SCC(=O)N/N=C/C=C/c2ccco2)nnc1-c1ccccc1	-2	0	-12%	1%	-10%	-1%
O=C(N/N=C/c1cccnc1)c1ccc([N+](=O)[O-])cc1	19	-2	-7%	-6%	-3%	19%
N#C/C(=N\Nc1ccc(Br)cc1)C(=N)N1CCOCC1	107*	69*	4%	-3%	-1%	-10%
Oc1oc(-c2ccccc2)nc1C=NCc1ccncc1	2	-2	-12%	5%	?	0%
CC(NC(=O)COC(=O)c1cc([N+](=O)[O-])ccc1N1CCOCC1)c1ccc(F)cc1 (stereo not given)	·	·	-41%	6%	-15%	-17%
SMILES	Shiga inhibitor	Cycloheximide cs	AmpC inh no detg	SARS PLP yeast	AmpC detergent	AMA1 RON2 block
O=[N+]([O-])c1ccccc1/C=C/c1ccc2ccccc2n1	48*	40*	-3%	-11%	?	-26%
Cc1ccc2nc(SCc3nnc(-c4ccccc4)o3)[nH]c2c1	-6	-3	-21%	3%	-12%	15%
COc1ccccc1NC(=O)N1CCN(C(=O)Nc2ccccc2OC)CC1	-3	-2	-15%	-1%	-12%	-7%
CC(C)(C)C(=O)Nc1nc2c(s1)COc1ccccc1-2	46*	19*	0.71µM*	?	?	4%
O=C(/C=C/c1ccc(Br)cc1)NCc1cccs1	112*	50*	-36%	-10%	-4%	8%
COc1cc(C(=O)NCC2CCCO2)ccc1OCc1ccccc1Cl (stereo not given)	37	16*	181%	6%	-7%	-11%
O=c1[nH]c2c(s1)C(c1cccnc1)C1C3CCC(C3)C1S2 (stereo not given)	-3	-4	-28%	0%	-4%	-4%
CCOC(=O)C1CCCN(C(=O)CCC(=O)Nc2ccc3nc(N4CCOCC4)cc(C)c3c2)C1 (stereo not given)	21	24*	65%	-6%	-4%	6%
COc1cccc(OCc2cc(C(=O)NCCc3cccc(C)n3)no2)c1	9	11	23%	-2%	-12%	17%
Cc1ccc(C2CC(c3cccs3)=NN2C(=O)CCl)cc1 (stereo not given)	43*	43*	?	-5%	-11%	5%
O=C(N/N=C/c1c[nH]c2ccccc12)c1sc2ccccc2c1Cl	19*	25*	-51%	-36%	7%	56%
COc1cccc(/C=C2\SC(N3CCCC(C)C3)=NC2=O)c1OC (stereo not given)	56*	17*	-4%	1%	-5%	11%
CCOC(=O)c1[nH]c2ccc(OC)cc2c1NC(=O)c1ccccc1C(=O)O	64*	35*	-8%	2%	-2%	-5%
COc1ccc(/C(C)=N/Nc2cccc(C(=O)O)c2)cc1OC	187*	104*	-27%	4%	1%	13%
Cc1cc(C)cc(-n2c(C)cc(/C=N/NC(=O)c3ccncc3)c2C)c1	18	7	12%	0%	3%	40%
Cc1c(O)ccc(/C(Cc2ccc3ccccc3n2)=N\N)c1O	68*	29*	-54%	1%	3%	65%
O=C(COc1ccc(Cl)cc1Cl)NC(=O)N1CCCCC1	67*	45*	3%	-3%	4%	9%
COC(=O)c1ccc(N2CCN(CC(=O)c3ccc(-c4ccccc4)cc3)CC2)c([N+](=O)[O-])c1	60*	85*	78%	-8%	-10%	-1%
O=c1c(C=NCCCO)c(-c2ccccc2)[nH]n1-c1nc2ccccc2s1	39*	28*	106%	-1%	0%	1%
CN(CCO)c1ccc2c(c1)OC[C@H](Cc1ccccc1)NS2(=O)=O	·	·	·	·	·	5%
COc1ccc(C=O)cc1CSc1ccccn1	14	11*	-15%	0%	1%	11%
Cc1ccc(-c2nn(-c3ccccc3)cc2/C=N/n2c(-c3ccncc3)n[nH]c2=S)cc1	-4	1	-24%	-4%	0%	78%
CC(=O)COc1ccc(-c2csnn2)cc1	42*	12	-16%	1%	-5%	3%
